This passage reports growth inhibition results from PubChem BioAssay (NCI).

The panel holds about 79,000 compounds, 15% with a hit somewhere; the sample as a whole holds those more often. The source made the active and inactive calls. Rule as the data show it: active = growth inhibition above about 70%; inactive = the rest.

This assay is described as follows: NCI Yeast Anticancer Drug Screen. Data for the sgs1 mgt1 strain (AID 161).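 Also: 0% = growth of cultures given vehicle only.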 The following applies: S. cerevisiae sgs1 mgt1 strain, at 50.0 µM, hits give high values. The method, boiled down: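 Growth of a repair-deficient yeast mutant was monitored after compound treatment and expressed as inhibition relative to vehicle-treated cultures.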
As for `CCC1(c2ccc(N3C(=O)c4ccccc4C3=O)cc2)CCC(=O)NC1=O` (stereo unspecified), the growth inhibition was 86.3% (active).
For `CN(C)c1c([N+](=O)[O-])cc(N2C(=O)C=CC2=O)cc1[N+](=O)[O-]`, the growth inhibition is 93.8% (active).
Under `CCOC1(OCC)Oc2c(Cl)c(Cl)c(Cl)c(Cl)c2OC1(OCC)OCC` stands 98.5% (active); under `CC(=O)NC1=C(Oc2ccccc2)C(=O)c2ccccc2C1=O`, 99.1% (active).
To `CC1SC(=S)N(c2ccc(Cl)cc2)C1=O` (stereo unspecified) belongs 45.5% (inactive); to `CC(NNC(=S)N1CC2CCC(CC2)C1)c1cc2ccccc2cn1` (stereo unspecified), 94.5% (active); to `CCCCCCCCCCCCCC(=O)N1CCOCC1`, 98% (active).
As to `COC(O)C(=O)c1c2c(cc3c1CC1(Cc4cc5c(cc4C1)CCC5)C3)CCC2` (stereo unspecified), the growth inhibition is 83.2% (active).
To `CCC(=O)OCC(=O)c1ccc(-c2ccccc2)cc1` belongs 3% (inactive).
On to `CN(Cc1cnc2nc(N)nc(N)c2n1)c1ccc(C(=O)NC(CCC(=O)O)C(=O)O)cc1` (stereo unspecified), for which the growth inhibition was 45.8% (inactive).
To `COc1ccc(C(=O)Nc2ccc(O)c(=O)cc2)cc1` belongs 73.3% (active); to `c1cc[c]([Sn]([NH]c2ncnc3[nH]cnc23)([NH]c2ncnc3[nH]cnc23)[c]2ccccc2)cc1`, 58.3% (inactive).
Under `CCCCCCCCCCCC1C(C#N)C(=O)NC(=O)C1C#N` (stereo unspecified) stands 64.7% (inactive); under `c1ccc(CSc2nnc3c4ccccc4c4ccccc4c3n2)cc1`, -5.3% (inactive).
Under `Cc1ccc(-n2cc(-c3ccc(Cl)cc3)c3c(N)ncnc32)cc1` stands 98.3% (active); under `C[C@]12CCC3[C@@H](CC[C@@H]4c5nonc5CC[C@]34C)C1CCC(=O)N2` (stereo partly specified), 51.5% (inactive).
